Results filed as inconclusive are left out. Active and inactive are the calls of the source. The call rests on the fitted dose curve; in most records, active means well fitted inhibition curve with a large enough effect; inconclusive means small, poorly fitted or top-dose-only effect; inactive means flat fitted curve, though single readings scatter.
Key:
Experiment in all cases: qHTS profiling for inhibitors of Plasmodium falciparum proliferation (AID 504749); further: nearly all actives have a fitted effect of over 60% in size
Conditions in all cases: P. falciparum in erythrocytes, SYBR Green DNA, 72 h; series mostly up to 28.7 µM
AS120 = system: AS120
Procedure, shortened: (§1)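 Three-day growth assay of blood-stage parasites in erythrocytes (0.3% parasitemia, 2.5% hematocrit) at 37 C, 5% CO2, quantified by SYBR Green DNA staining after overnight detergent lysis.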

CP192 = system: CP192
Procedure, shortened: as §1

CP201 = system: CP201
Procedure, shortened: as §1

CP203 = system: CP203
Procedure, shortened: as §1

CP211 = system: CP211
Procedure, shortened: as §1

CP215 = system: CP215
Procedure, shortened: as §1

CP250 = system: CP250
Procedure, shortened: as §1

CP256 = system: CP256
Procedure, shortened: as §1

AA1029 = system: AA1029
Procedure, shortened: as §1

ATS95 = system: ATS95
Procedure, shortened: as §1

C2A = system: C2A
Procedure, shortened: as §1

CP185 = system: CP185
Procedure, shortened: as §1

CP217 = system: CP217
Procedure, shortened: as §1

CP238 = system: CP238
Procedure, shortened: as §1

CP252 = system: CP252
Procedure, shortened: as §1

ATS189 = system: ATS189
Procedure, shortened: as §1

CP191 = system: CP191
Procedure, shortened: as §1

CP194 = system: CP194
Procedure, shortened: as §1

CP247 = system: CP247
Procedure, shortened: as §1

CP237 = system: CP237
Procedure, shortened: as §1

Measured: Potency
Potency means the concentration at half of the fitted maximal effect.

CN(C)C(=O)CCSC(SCCC(=O)O)c1cccc(/C=C/c2ccc3ccc(Cl)cc3n2)c1 (centres undefined)
active: AS120 10 µM
inactive: CP192 | CP201 | CP203 | CP211 | CP215 | CP250 | CP256

Oc1cccc(O)c1O
inactive: AA1029 | ATS95 | C2A | CP185 | CP217 | CP238 | CP250 | CP252 | CP256

CN(C)CCCSc1ccccc1NC(=O)/C=C/c1ccccc1
not listed: AA1029 | CP237
inactive: all other assays above

O=C(CCCN1CCC(C(=O)c2ccc(F)cc2)CC1)c1ccc(F)cc1
active: CP191 2 µM
not listed: CP203 | ATS95 | ATS189 | CP194 | CP247 | CP237
inactive: all other assays above

Cn1c(O)c(N=NC(N)=S)c2ccccc21
active: CP237 11.2 µM | CP247 8.91 µM
inactive: CP192 | CP201 | CP203 | CP211

CC(=O)Nc1ccc(NC(=S)NC(=O)c2ccc(C(C)(C)C)cc2)cc1
not listed: AA1029 | ATS95 | CP237
inactive: all other assays above

O=C(CCCN1CCN2CCCC2C1)c1ccc(F)cc1 (centres undefined)
active: CP237 10 µM
not listed: CP203 | CP211 | CP256 | AA1029 | ATS95 | CP238 | ATS189 | CP194
inactive: all other assays above

CCN(CC)CCC(=O)N1c2ccccc2Sc2ccc(Cl)cc21
active: CP256 11.2 µM
inactive: ATS189 | CP192 | CP201

CS(=O)(=O)c1ccc([C@@H](O)[C@@H](COC(=O)CN)NC(=O)C(Cl)Cl)cc1
inactive: AS120 | ATS189 | CP191 | CP192 | CP247 | CP250

CCCC(CCC)C(=O)OC1C[C@H]2CC[C@@H](C1)[N+]2(C)C (some centres undefined)
active: AA1029 11.2 µM | CP256 12.6 µM

CC[C@H]1OC(=O)[C@H](C)[C@@H](O[C@H]2C[C@@](C)(OC)[C@@H](O)[C@H](C)O2)C(C)[C@@H](O[C@@H]2O[C@H](C)C[C@H](N(C)C)[C@@H]2O)[C@](C)(OC)C[C@@H](C)C(=O)[C@H](C)[C@@H](O)[C@]1(C)O (some centres undefined)
active: CP237 7.94 µM | CP256 1.26 µM
not listed: AS120 | CP211 | CP215 | CP250 | CP217 | CP191 | CP194
inactive: all other assays above
